Assay in all cases: DAPPL (digital affinity profiling via proximity ligation, sequencing); 10 mM Tris-HCl pH 7.5, 50 mM NaCl, 1 mM DTT, 4% glycerol, room temperature, 30 min; GST-TFs on glutathione beads, 16-mer random dsDNA library, 0.1% formaldehyde crosslink after washing; high values mean tight binding
One assay has as its target T1, FLI1 (Homo sapiens, UniProt Q01543 1-452).
T1 sequence: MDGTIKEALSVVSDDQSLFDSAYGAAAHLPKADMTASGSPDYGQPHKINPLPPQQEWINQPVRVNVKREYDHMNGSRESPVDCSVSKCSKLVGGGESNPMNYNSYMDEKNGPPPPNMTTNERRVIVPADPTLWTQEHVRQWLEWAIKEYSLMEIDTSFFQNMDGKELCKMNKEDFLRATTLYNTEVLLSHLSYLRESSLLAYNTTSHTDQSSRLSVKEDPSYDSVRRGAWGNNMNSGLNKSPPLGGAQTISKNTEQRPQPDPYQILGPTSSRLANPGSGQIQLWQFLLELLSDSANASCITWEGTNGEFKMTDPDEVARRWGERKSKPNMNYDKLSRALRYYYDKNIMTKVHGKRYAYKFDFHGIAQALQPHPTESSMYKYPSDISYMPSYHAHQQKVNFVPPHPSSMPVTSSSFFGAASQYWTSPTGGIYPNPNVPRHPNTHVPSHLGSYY
Conditions: protein: recombinant; tags: N-terminal GST; dsDNA, one strand shown. In short, it runs like this: (§1)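 Pools of DNA-barcoded human transcription factors, expressed in yeast as GST fusions on glutathione beads and combined with a tag-only sample, were incubated with 200 nmole of a 16-mer random double-stranded DNA library. Incubation took 30 min at room temperature in Tris/NaCl/DTT/glycerol buffer and was followed by washing, 0.1% formaldehyde crosslinking, proximity ligation (BsaI/T4 ligase, 1 h, 37 °C), PCR amplification and sequencing on an Illumina NextSeq500. Binding signal is the ratio of a hexamer's read frequency for a factor to its frequency for the tag-only sample.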

Another assay addresses T2, ELK1 (Homo sapiens, UniProt P19419 1-428).
T2 sequence: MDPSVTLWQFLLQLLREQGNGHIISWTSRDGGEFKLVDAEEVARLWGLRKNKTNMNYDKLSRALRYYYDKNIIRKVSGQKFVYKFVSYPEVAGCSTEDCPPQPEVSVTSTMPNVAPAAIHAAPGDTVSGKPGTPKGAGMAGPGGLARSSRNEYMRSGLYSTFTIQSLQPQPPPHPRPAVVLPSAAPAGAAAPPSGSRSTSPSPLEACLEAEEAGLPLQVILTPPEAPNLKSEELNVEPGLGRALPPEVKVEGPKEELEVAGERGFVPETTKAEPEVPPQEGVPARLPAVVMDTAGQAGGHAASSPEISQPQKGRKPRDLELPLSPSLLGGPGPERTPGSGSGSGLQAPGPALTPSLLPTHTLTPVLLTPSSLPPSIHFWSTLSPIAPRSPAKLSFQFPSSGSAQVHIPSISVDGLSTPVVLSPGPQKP
Conditions: protein: recombinant; tags: N-terminal GST; dsDNA, one strand shown. The method, boiled down: as §1

The next assay deals with T3, GABPA (Homo sapiens, UniProt Q06546 1-454).
T3 sequence: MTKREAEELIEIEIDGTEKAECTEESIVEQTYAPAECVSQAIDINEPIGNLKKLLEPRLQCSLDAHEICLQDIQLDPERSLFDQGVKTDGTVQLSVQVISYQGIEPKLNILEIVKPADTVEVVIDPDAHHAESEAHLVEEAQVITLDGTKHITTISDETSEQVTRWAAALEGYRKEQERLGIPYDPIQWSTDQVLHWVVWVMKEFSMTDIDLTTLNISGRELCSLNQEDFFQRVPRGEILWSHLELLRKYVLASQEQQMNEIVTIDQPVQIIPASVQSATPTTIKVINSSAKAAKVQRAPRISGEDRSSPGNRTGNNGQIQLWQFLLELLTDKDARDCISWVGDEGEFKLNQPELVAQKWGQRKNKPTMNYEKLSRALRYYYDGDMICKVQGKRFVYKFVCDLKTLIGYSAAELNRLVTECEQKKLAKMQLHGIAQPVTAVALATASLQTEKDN
Conditions: protein: recombinant; tags: N-terminal GST; dsDNA, one strand shown. In short, it runs like this:
as §1

A further assay addresses T4, ERG (Homo sapiens, UniProt P11308 1-479).
T4 sequence: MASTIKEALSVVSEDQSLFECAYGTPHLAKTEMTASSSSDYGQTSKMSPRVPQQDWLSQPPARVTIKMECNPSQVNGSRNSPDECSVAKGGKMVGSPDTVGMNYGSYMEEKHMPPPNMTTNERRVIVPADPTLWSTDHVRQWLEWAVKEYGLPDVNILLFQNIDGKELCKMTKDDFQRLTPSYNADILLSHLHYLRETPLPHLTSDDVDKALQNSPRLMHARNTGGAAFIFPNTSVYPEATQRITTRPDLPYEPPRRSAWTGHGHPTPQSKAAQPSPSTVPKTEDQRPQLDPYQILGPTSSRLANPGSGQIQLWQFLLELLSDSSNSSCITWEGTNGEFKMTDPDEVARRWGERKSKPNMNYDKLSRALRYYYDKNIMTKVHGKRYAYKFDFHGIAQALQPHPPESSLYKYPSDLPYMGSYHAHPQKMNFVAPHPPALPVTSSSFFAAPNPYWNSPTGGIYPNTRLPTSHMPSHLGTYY
Conditions: protein: recombinant; tags: N-terminal GST; dsDNA, one strand shown. The method, boiled down:
as §1

The target in another assay is ELF1 (Homo sapiens, UniProt P32519 1-619). The settings on record: protein: recombinant; tags: N-terminal GST; dsDNA, one strand shown. In short, it runs like this:
as §1

In another assay the target is T5, EHF (Homo sapiens, UniProt Q9NZC4 1-300).
T5 sequence: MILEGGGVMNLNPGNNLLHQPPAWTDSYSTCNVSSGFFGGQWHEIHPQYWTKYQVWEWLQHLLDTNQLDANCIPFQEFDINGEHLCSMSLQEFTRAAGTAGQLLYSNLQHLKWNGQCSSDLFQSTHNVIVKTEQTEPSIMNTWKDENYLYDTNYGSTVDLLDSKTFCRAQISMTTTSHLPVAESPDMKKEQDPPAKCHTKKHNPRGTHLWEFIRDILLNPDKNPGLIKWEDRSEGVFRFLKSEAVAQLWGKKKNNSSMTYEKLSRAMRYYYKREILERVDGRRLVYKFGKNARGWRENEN
Conditions: protein: recombinant; tags: N-terminal GST; dsDNA, one strand shown. The method, boiled down: as §1

A further assay concerns the target SPI1 (Homo sapiens, UniProt P17947 1-270). Conditions: protein: recombinant; tags: N-terminal GST; dsDNA, one strand shown. The method, boiled down: as §1
The next assay concerns the target SPIB (Homo sapiens, UniProt Q01892 1-262). Conditions: protein: recombinant; tags: N-terminal GST; dsDNA, one strand shown. In short, it runs like this: as §1
In the next assay the target is T6, FEV (Homo sapiens, UniProt Q99581 1-238).
T6 sequence: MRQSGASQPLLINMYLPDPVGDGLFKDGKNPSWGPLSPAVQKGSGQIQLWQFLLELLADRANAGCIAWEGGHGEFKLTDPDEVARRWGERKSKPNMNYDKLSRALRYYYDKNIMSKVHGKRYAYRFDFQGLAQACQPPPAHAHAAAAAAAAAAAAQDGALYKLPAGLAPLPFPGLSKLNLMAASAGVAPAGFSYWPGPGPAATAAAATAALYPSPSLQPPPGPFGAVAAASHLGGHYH
Conditions: protein: recombinant; tags: N-terminal GST; dsDNA, one strand shown. In short, it runs like this: as §1

Another assay addresses ETV5 (Homo sapiens, UniProt P41161 1-510). The settings on record: protein: recombinant; tags: N-terminal GST; dsDNA, one strand shown. The method, boiled down:
as §1

A further assay has as its target HSF1 (Homo sapiens, UniProt Q00613 1-529). Conditions: protein: recombinant; tags: N-terminal GST; chain copies: 3; dsDNA, one strand shown. In short, it runs like this:
as §1

The target of a further assay is T7, SPIC (Homo sapiens, UniProt Q8N5J4 1-248).
T7 sequence: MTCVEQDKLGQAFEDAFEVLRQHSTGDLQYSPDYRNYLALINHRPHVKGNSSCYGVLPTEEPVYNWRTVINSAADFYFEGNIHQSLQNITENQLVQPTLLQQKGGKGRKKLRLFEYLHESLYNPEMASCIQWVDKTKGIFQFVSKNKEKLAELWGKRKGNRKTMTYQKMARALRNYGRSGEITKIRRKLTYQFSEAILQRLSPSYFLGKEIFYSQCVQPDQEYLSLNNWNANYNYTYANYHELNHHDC
Conditions: protein: recombinant; tags: N-terminal GST; dsDNA, one strand shown. In short, it runs like this:
as §1

Another assay addresses ELF4 (Homo sapiens, UniProt Q99607 1-663). Conditions: protein: recombinant; tags: N-terminal GST; dsDNA, one strand shown. In short, it runs like this: as §1
A further assay concerns the target T8, ELK4 (Homo sapiens, UniProt P28324-2 1-405).
T8 sequence: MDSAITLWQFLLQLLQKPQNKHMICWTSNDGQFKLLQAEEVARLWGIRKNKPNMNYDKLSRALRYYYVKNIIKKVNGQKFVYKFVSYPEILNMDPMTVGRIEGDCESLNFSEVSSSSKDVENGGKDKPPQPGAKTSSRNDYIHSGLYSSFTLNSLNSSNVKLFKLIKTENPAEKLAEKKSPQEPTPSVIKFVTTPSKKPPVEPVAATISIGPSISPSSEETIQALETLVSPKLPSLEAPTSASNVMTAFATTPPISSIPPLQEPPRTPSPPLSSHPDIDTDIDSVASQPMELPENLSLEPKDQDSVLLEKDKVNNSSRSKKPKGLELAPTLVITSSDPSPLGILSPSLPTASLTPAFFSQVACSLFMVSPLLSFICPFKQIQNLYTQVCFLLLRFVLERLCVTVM
The settings on record: protein: recombinant; tags: N-terminal GST; dsDNA, one strand shown. In short, it runs like this: as §1

The next assay deals with T9, ETV2 (Homo sapiens, UniProt O00321 1-342).
T9 sequence: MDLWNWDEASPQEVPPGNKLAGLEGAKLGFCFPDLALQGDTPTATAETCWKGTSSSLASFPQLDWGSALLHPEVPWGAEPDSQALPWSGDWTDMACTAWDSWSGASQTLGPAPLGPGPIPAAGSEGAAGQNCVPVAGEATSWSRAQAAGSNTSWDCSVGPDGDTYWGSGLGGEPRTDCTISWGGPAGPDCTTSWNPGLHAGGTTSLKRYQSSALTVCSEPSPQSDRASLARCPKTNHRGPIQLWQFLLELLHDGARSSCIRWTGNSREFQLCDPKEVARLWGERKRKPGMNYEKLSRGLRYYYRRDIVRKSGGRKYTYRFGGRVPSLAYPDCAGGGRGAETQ
The settings on record: protein: recombinant; tags: N-terminal GST; dsDNA, one strand shown. The method, boiled down: as §1

The next assay has as its target T10, ELF3 (Homo sapiens, UniProt P78545 1-371).
T10 sequence: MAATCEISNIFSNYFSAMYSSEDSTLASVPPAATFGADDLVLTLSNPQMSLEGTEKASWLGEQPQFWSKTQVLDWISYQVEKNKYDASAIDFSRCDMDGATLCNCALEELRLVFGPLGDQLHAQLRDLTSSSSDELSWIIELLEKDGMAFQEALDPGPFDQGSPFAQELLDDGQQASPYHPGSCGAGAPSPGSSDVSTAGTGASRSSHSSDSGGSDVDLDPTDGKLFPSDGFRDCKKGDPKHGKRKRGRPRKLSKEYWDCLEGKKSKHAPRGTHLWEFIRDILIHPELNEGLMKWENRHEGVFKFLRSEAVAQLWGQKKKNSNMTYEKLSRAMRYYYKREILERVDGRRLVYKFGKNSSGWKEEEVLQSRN
The settings on record: protein: recombinant; tags: N-terminal GST; dsDNA, one strand shown. The method, boiled down:
as §1

A further assay addresses CRX (Homo sapiens, UniProt O43186 1-299). Conditions: protein: recombinant; tags: N-terminal GST; dsDNA, one strand shown. In short, it runs like this: as §1
A further assay addresses ETV1 (Homo sapiens, UniProt P50549 1-477). Conditions: protein: recombinant; tags: N-terminal GST; dsDNA, one strand shown. The method, boiled down:
as §1

Chain of ELF1 (P32519 whole entry): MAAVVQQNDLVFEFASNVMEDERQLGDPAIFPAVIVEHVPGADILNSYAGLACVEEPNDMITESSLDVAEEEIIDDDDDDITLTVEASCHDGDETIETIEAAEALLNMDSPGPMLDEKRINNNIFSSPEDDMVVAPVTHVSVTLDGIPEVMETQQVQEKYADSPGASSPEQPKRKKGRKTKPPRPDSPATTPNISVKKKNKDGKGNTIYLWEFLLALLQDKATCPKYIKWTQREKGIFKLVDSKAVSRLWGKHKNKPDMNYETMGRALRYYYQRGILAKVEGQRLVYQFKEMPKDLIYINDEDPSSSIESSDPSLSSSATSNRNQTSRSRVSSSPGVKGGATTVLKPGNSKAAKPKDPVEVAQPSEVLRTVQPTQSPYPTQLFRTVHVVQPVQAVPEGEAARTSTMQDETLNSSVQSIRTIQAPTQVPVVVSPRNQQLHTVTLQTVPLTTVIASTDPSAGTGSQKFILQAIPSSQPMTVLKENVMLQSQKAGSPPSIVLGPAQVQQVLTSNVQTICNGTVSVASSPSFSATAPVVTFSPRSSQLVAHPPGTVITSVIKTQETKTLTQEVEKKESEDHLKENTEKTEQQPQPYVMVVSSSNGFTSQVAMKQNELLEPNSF
Chain of HSF1 (Q00613 whole entry): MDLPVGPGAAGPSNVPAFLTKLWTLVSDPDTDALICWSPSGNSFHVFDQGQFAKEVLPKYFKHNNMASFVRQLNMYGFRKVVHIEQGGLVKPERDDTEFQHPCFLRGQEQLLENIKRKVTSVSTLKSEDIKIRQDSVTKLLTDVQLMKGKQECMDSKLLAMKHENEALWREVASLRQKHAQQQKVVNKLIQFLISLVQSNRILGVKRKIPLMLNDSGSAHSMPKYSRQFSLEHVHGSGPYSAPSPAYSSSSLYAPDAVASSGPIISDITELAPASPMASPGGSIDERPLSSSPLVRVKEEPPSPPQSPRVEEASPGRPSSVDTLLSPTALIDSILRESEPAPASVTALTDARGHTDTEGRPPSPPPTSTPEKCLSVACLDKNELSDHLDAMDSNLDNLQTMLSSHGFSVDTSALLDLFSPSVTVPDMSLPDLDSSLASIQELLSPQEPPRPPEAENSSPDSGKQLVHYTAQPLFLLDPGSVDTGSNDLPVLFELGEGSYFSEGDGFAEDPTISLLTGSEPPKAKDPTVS
Chain of ELF4 (Q99607 whole entry): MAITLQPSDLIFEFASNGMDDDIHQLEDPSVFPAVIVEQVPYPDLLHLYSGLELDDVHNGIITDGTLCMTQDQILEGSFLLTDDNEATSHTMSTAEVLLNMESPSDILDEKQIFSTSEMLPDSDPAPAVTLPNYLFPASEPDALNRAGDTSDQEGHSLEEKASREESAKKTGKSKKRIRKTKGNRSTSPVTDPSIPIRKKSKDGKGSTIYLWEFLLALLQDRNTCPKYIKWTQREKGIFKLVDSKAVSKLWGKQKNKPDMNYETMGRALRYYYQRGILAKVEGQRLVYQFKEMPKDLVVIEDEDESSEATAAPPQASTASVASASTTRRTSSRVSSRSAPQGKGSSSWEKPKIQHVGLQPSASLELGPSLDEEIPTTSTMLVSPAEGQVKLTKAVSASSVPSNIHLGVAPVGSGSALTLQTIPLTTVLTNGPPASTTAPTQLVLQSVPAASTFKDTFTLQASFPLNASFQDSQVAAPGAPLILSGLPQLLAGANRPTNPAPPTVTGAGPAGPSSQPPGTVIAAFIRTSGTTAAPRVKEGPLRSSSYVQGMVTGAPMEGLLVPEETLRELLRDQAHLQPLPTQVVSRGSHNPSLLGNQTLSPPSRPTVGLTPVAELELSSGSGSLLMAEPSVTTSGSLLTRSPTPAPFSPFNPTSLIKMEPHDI
Chain of ETV5 (P41161 whole entry): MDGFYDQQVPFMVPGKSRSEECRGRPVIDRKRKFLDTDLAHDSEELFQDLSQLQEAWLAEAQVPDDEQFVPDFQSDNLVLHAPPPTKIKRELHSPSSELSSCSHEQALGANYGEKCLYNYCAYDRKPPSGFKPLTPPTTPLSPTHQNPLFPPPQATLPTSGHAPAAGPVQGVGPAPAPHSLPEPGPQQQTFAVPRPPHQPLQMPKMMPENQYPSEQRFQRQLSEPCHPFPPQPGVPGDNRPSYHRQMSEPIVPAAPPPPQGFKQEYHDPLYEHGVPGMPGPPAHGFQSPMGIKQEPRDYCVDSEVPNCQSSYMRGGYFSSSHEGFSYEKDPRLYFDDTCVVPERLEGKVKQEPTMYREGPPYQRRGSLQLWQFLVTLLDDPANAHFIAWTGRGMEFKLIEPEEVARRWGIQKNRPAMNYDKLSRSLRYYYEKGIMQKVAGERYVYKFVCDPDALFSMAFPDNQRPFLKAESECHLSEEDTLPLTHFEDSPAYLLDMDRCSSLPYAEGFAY
Chain of SPIB (Q01892 whole entry): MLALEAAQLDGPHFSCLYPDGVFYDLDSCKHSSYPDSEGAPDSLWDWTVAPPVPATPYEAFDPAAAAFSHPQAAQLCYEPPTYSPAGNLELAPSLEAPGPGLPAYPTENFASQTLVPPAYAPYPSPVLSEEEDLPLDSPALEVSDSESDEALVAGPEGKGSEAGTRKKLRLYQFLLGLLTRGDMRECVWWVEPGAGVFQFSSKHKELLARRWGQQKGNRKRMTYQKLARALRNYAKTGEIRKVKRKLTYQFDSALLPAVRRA
Chain of ETV1 (P50549 whole entry): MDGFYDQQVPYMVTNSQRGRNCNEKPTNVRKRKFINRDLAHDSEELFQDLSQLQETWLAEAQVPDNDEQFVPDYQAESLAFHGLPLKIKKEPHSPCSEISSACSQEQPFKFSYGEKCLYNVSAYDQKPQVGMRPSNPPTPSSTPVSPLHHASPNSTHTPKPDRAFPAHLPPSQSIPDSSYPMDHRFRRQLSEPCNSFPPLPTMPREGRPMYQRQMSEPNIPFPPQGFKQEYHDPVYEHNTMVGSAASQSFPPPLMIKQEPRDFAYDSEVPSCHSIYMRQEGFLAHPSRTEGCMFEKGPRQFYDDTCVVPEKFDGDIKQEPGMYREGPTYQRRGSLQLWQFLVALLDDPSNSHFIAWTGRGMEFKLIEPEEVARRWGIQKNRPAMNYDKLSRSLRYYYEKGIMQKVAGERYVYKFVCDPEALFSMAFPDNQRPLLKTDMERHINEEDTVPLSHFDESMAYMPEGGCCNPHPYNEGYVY
Chain of CRX (O43186 whole entry): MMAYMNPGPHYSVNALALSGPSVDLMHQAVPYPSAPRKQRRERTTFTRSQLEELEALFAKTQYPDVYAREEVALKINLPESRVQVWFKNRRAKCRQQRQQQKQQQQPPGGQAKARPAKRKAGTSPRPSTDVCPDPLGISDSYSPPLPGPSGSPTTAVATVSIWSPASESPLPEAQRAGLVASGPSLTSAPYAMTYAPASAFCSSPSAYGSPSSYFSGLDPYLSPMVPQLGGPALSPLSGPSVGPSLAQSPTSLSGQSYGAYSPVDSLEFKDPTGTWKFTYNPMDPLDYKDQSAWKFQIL

Consider CCGAGC, for which the binding signal with FLI1 is 1.17 fold enrichment (6-mer frequency, TF over GST control); with ELK1, 1.25 fold enrichment (6-mer frequency, TF over GST control); in the assay with GABPA it was 1.2 fold enrichment (6-mer frequency, TF over GST control); with ERG, 1.11 fold enrichment (6-mer frequency, TF over GST control); with ELF1, 1.15 fold enrichment (6-mer frequency, TF over GST control); in the assay with EHF, 1.12 fold enrichment (6-mer frequency, TF over GST control). For the same sequence, the binding signal in the assay with SPI1 was 1.12 fold enrichment (6-mer frequency, TF over GST control); with SPIB, 1.19 fold enrichment (6-mer frequency, TF over GST control); with FEV, 1.18 fold enrichment (6-mer frequency, TF over GST control); in the assay with ETV5, 1.14 fold enrichment (6-mer frequency, TF over GST control); with HSF1, 1.13 fold enrichment (6-mer frequency, TF over GST control); in the assay with SPIC, 1.26 fold enrichment (6-mer frequency, TF over GST control). The binding signal was 1.09 fold enrichment (6-mer frequency, TF over GST control) with ELF4; 1.09 fold enrichment (6-mer frequency, TF over GST control) in the assay with ELK4; 1.35 fold enrichment (6-mer frequency, TF over GST control) with ETV2; 1.23 fold enrichment (6-mer frequency, TF over GST control) with ELF3; 1.01 fold enrichment (6-mer frequency, TF over GST control) in the assay with CRX; 1.02 fold enrichment (6-mer frequency, TF over GST control) in the assay with ETV1.

Values taken from paper PMC7862700, “An all-to-all approach to the identification of sequence-specific readers for epigenetic DNA modifications on cytosine”.
